Records with an inconclusive call do not appear. Active and inactive are the calls of the source. Calls follow the shape of the dose curve; as a rule, active = well fitted curve in the direction sought with a large enough effect; inconclusive = small, poorly fitted or top-dose-only effect, or another doubt; inactive = no such curve, though single readings can be large; an effect the other way counts as inactive or inconclusive.
What was measured:
[1] = biological target: Glucagon-like peptide 1 receptor (Homo sapiens) (UniProt P43220); experiment: qHTS of GLP-1 Receptor Agonists: LOPAC Validation (AID 624148);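 also: luminescence from a luciferase reporter switched on by cAMP; higher luminescence signal means agonism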
Chain of Glucagon-like peptide 1 receptor (Homo sapiens) (P43220 whole entry, looked up): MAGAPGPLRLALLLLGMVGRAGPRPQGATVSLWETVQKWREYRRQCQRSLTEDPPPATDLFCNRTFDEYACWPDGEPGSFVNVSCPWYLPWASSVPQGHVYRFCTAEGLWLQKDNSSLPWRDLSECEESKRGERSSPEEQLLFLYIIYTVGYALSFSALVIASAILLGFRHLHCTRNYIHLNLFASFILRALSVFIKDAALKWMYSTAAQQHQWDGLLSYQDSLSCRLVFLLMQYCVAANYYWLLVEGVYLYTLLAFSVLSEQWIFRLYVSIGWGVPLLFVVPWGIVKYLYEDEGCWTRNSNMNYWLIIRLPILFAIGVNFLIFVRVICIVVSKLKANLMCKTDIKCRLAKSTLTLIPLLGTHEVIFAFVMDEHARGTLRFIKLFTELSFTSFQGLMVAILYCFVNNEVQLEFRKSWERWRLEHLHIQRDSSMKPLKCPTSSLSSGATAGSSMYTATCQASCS
Method in brief: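 Agonism scored as increased luciferase luminescence driven by cAMP in HEK293 clones carrying GLP-1R. Cells settled 12 hours, received compound for 4-6 hr at 37 deg C, 5% CO2, and were read after 12 min detection reagent at RT.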

[2] = qHTS of Nrf2 Activators: LOPAC Validation (AID 624149)
Method in brief: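 AREc32_Fluc cells, 1000/well in OPTI-MEM with 5% FBS, grown overnight, then exposed to compounds for 24 hr at 37 deg C, 5% CO2. ARE-driven firefly luciferase read by Steady-Glo luminescence after 30 min at RT.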

[3] = HTS Assay for Allosteric Antagonists of the Human D2 Dopamine Receptor: Hit Validation in HTRF (AID 624455);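 also: stable D1 dopamine receptor cell line scored for blocking the D1 response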
Method in brief: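 Hit validation in cells stably expressing the D1 dopamine receptor, run in HTRF format. Compounds were tested for their ability to inhibit the D1-mediated response.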

Measured: Potency

CCOC(=O)C1=C(C)NC(C)=C(C(=O)OC)C1c1cccc([N+](=O)[O-])c1 (stereo unspecified)
inactive: all assays above

CCN1CCc2nc(N)oc2CC1
inactive: all assays above

CN(C)CCCN1c2ccccc2Sc2ccc(C(F)(F)F)cc21
inactive: all assays above

CCCCCN(CCCCC)C(=O)C(CCC(=O)O)NC(=O)c1ccc(Cl)c(Cl)c1 (stereo unspecified)
inactive: all assays above

Nc1c2c(nc3ccccc13)CCCC2O (stereo unspecified)
inactive: all assays above

COc1ccc2c(c1OC)C(=O)O[C@@H]2[C@H]1c2c(cc3c(c2OC)OCO3)CCN1C
inactive: all assays above

Brc1c(NC2=NCCN2)ccc2nccnc12
inactive: all assays above

CNC1(C)C2CCC(C2)C1(C)C (stereo unspecified)
inactive: all assays above

C[C@]12CC[C@@H]3c4ccc(O)cc4C[C@@H](CCCCCCCCCS(=O)CCCC(F)(F)C(F)(F)F)[C@H]3[C@@H]1CC[C@@H]2O (stereo partly specified)
inactive: all assays above

O=C(O)CP(=O)(O)O
inactive: all assays above

O=C(CCCN1CCC(O)(c2cccc(C(F)(F)F)c2)CC1)c1ccc(F)cc1
inactive: all assays above

Cc1ccc(=O)n(-c2ccccc2)c1
inactive: all assays above

NS(=O)(=O)c1cc2c(cc1Cl)NC(C1CC3C=CC1C3)NS2(=O)=O (stereo unspecified)
inactive: all assays above

CCCC(C(=O)OCCN(CC)CC)(c1ccccc1)c1ccccc1
inactive: all assays above

CCCCNc1c(C(=O)OCC)c(C)nc2c1cnn2CC
inactive: all assays above

NC(N)=N/N=C/c1c(Cl)cccc1Cl
inactive: all assays above

Cc1nc2sccn2c(=O)c1CCN1CCC(=C(c2ccc(F)cc2)c2ccc(F)cc2)CC1
inactive: all assays above

CCCOc1ccccc1-c1nc2n[nH]nc2c(=O)[nH]1
inactive: all assays above

C[N+](C)(C)CCOC(N)=O
inactive: all assays above

CCN(CC)CCNC(=O)c1ccc(NC(C)=O)cc1
inactive: all assays above

CCC(=O)c1ccc2c(c1)N(CCCN(C)C)c1ccccc1S2
inactive: all assays above

COCCOC(=O)C1=C(C)NC(C)=C(C(=O)OC(C)C)C1c1cccc([N+](=O)[O-])c1 (stereo unspecified)
inactive: all assays above

COc1ccc(CCN(C)CCCC(C#N)(c2cc(OC)c(OC)c(OC)c2)C(C)C)cc1OC (stereo unspecified)
inactive: all assays above

NC(Cc1ccc(Cl)cc1)C(=O)O (stereo unspecified)
inactive: all assays above

CCO/C([O-])=N/c1c[n+](N2CCOCC2)no1
inactive: all assays above

OCCN1CCN(CCCN2c3ccccc3C=Cc3ccccc32)CC1
inactive: all assays above

CN(C)C(=O)Oc1ccc[n+](C)c1
inactive: all assays above

CCCNC(C)C(=O)Nc1ccccc1C (stereo unspecified)
inactive: all assays above

CC(C)[N+](C)(CCOC(=O)C1c2ccccc2Oc2ccccc21)C(C)C
inactive: all assays above

Fc1ccc(C(c2ccc(F)cc2)N2CCN(C/C=C/c3ccccc3)CC2)cc1
inactive: all assays above

C=CCc1ccccc1OCC(O)CNC(C)C (stereo unspecified)
inactive: all assays above

O=C(CCNNC(=O)c1ccncc1)NCc1ccccc1
inactive: all assays above

c1ccc2c(c1)CCCC2C1=NCCN1 (stereo unspecified)
inactive: all assays above

CCN(CC)CC(=O)Nc1c(C)cccc1C
inactive: all assays above

CCc1cccc(N(C)C(N)=Nc2cccc3ccccc23)c1
inactive: all assays above

c1cc(CN2CCCCC2)cc(OCCCNc2nc3ccccc3s2)c1
inactive: all assays above

CC(=O)[C@]1(O)Cc2c(O)c3c(c(O)c2[C@@H](O[C@H]2C[C@H](N)[C@H](O)[C@H](C)O2)C1)C(=O)c1ccccc1C3=O
inactive: all assays above

CCCN(CCC)C(=O)C(CCC(=O)O)NC(=O)c1ccccc1 (stereo unspecified)
inactive: all assays above

CCCN(CCC)CCc1cccc2c1CC(=O)N2
inactive: all assays above

COC(=O)C1=C(C)NC(C)=C(C(=O)OC(C)(C)CN(C)CCC(c2ccccc2)c2ccccc2)C1c1cccc([N+](=O)[O-])c1 (stereo unspecified)
inactive: all assays above

COCCc1ccc(OCC(O)CNC(C)C)cc1 (stereo unspecified)
inactive: all assays above

CCN(CC)CCOCCOC(=O)C1(c2ccccc2)CCCC1
inactive: all assays above

Source: PubChem BioAssay (NCATS)
